Among the test systems are T-47D breast; BT-549 breast; MDA-MB-435 melanoma; SW-620 colon; MCF7 breast; HCT-116 colon; HCC-2998 colon; KM12 colon.
What all share (experiment): NCI-60 one-dose screen, 48 h (100 = growth as untreated, 0 = no growth, -100 = all killed)
Holding throughout (details): 10 µM unless noted

SMILES strings stand for the structures. This is part of a sample that, as a whole, favours compounds with a hit. Of some 83,000 tested, about 20% had one in any assay.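 Single-concentration screen, 48 h exposure, 96-well plates. Endpoint: percent growth. Below 10 = active.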 Unmarked numbers belong to inactive results. Calls of active or inactive are those of the source.

`COc1ccc(Br)c2ccccc12`: the growth with T-47D breast is 97.9%; in the test with BT-549 breast, 123%; with MDA-MB-435 melanoma, 105%; in the test on SW-620 colon, 106%; with MCF7 breast, 100%; with HCT-116 colon, 108%. Further, the growth in the test on HCC-2998 colon was 104%; in the test with KM12 colon it was 109%.

For the molecule `O=C(NCC(c1ccsc1)N1CCCCCC1)c1ccc(C(F)(F)F)cc1` (configuration not stated), the growth in the test with T-47D breast is 91.7%; in the test on BT-549 breast it was 99.8%; with MDA-MB-435 melanoma it was 91.8%; with SW-620 colon, 96.6%; in the test with MCF7 breast it was 94.5%; with HCT-116 colon it was 88.9%. Further, the growth is 102% in the test on HCC-2998 colon and 76.8% with KM12 colon.

`CCN(CC)Cc1cc(Nc2ccnc3cc(Cl)ccc23)cc(-c2ccc(Cl)cc2)c1O`: the growth was 50.9% in the test on T-47D breast; 25.4% in the test with BT-549 breast; 35.4% with MDA-MB-435 melanoma; 12.3% in the test with SW-620 colon; 14.8% with MCF7 breast; 43.4% in the test on HCT-116 colon. Also, the growth is 64.3% in the test on HCC-2998 colon and 34.5% in the test with KM12 colon.

Turning to `Cc1cc(C)c2c(n1)sc1c(Nc3ccc(O)cc3)ncnc12`, the growth was 39.6% in the test with T-47D breast; 50.6% in the test with BT-549 breast; 36.6% in the test with MDA-MB-435 melanoma; 45.6% in the test with SW-620 colon; 20.3% in the test on MCF7 breast; 29.2% with HCT-116 colon. For the same molecule, the values for the growth with HCC-2998 colon and with KM12 colon were 63.3% and 50.3%, respectively.

Consider `COc1ccc(/C=C(/C(=O)N2CCN(c3ccccc3)CC2)c2cc(OC)c(OC)c(OC)c2)cc1N`, for which the growth with T-47D breast is 65.3%; in the test on BT-549 breast it was 9.88% (active); with MDA-MB-435 melanoma it was -48.7% (active); in the test with SW-620 colon it was 25.9%; in the test with MCF7 breast it was 19.9%; in the test with HCT-116 colon, 9.1% (active). Also, the values for the growth in the test with HCC-2998 colon and with KM12 colon were 25.3% and 14.4%, respectively.

Take `O=c1[nH]c2cc(Cl)c(Cl)cc2o1`: the growth in the test with T-47D breast is 121%; with BT-549 breast, 132%; in the test on MDA-MB-435 melanoma, 103%; in the test on SW-620 colon it was 98.9%; in the test on MCF7 breast it was 105%; in the test with HCT-116 colon, 98.9%. Moreover, the figures for the growth with HCC-2998 colon and in the test on KM12 colon were 117% and 111%, respectively.

Take `O=C1Cc2c([nH]c3ccc([N+](=O)[O-])cc23)-c2ccccc2N1`: the growth was 22.1% in the test on T-47D breast; 5.54% (active) in the test with BT-549 breast; 16.2% in the test on MDA-MB-435 melanoma; -3.84% (active) with SW-620 colon; 8.43% (active) in the test on MCF7 breast; 4.3% (active) in the test on HCT-116 colon. For the same molecule, the results for the growth in the test on HCC-2998 colon and in the test on KM12 colon were -34.5% (active) and 4.23% (active), respectively.

In the case of `O=c1c2sc3ncc(Cl)cc3c2nnn1-c1cccc(Cl)c1`, the growth with T-47D breast was 74.7%; in the test on BT-549 breast, 85.4%; in the test with MDA-MB-435 melanoma it was 66.9%; in the test with SW-620 colon it was 80.5%; in the test on MCF7 breast, 82.5%; in the test on HCT-116 colon, 31.3%. Also, the growth was 125% with HCC-2998 colon and 87.4% in the test with KM12 colon.

Turning to `Oc1c(C(c2ccc(F)cc2)N2CCCCC2)ccc2cncnc12` (configuration not stated), the growth in the test with T-47D breast was 5.62% (active); in the test on BT-549 breast, 25.8%; with MDA-MB-435 melanoma it was 14.1%; in the test on SW-620 colon it was 18.1%; in the test on MCF7 breast, 6.3% (active); in the test on HCT-116 colon, 11.1%. Also, the growth in the test on HCC-2998 colon was 32.3%; in the test on KM12 colon it was 16.2%.

On to `COc1ccc(C2=NN(C=O)C(c3ccc(OS(=O)(=O)c4ccc(C)cc4)c(OC)c3)C2)cc1` (configuration not stated), for which the growth was 40.3% in the test on T-47D breast; 46.4% with BT-549 breast; 14.1% in the test on MDA-MB-435 melanoma; 48.3% in the test with SW-620 colon; 40.2% with MCF7 breast; 45.8% in the test with HCT-116 colon. The growth in the test with HCC-2998 colon is 74.1%; in the test with KM12 colon, 54.5%.

As for `CCOC(=O)Nc1ccc2nc(-c3cscn3)[nH]c2c1`, the growth in the test with T-47D breast is 44.5%; with BT-549 breast, 48.6%; in the test on MDA-MB-435 melanoma, -40.5% (active); in the test with SW-620 colon, 19.8%; in the test on MCF7 breast, 34%; with HCT-116 colon it was 21.6%. Moreover, the growth with HCC-2998 colon was 65.7%; in the test with KM12 colon it was 34.3%.

Regarding `COc1ccc(NC(=O)c2ccc(C(F)(F)F)nc2Nc2ccc(Cl)cc2C)cc1Cl`, the growth was 21.8% with T-47D breast; 19% in the test on BT-549 breast; 18.6% with MDA-MB-435 melanoma; 13.4% in the test with SW-620 colon; 9.61% (active) with MCF7 breast; 3.71% (active) with HCT-116 colon. The growth was 16.7% in the test on HCC-2998 colon and 24.3% in the test on KM12 colon.

For `Cn1c(=O)c2[nH]c(Cc3ccc4c(c3)OCO4)nc2n(C)c1=O`, the growth in the test with T-47D breast was 99.8%; with BT-549 breast it was 103%; with MDA-MB-435 melanoma it was 107%; in the test with SW-620 colon, 99.8%; with MCF7 breast, 97.7%; in the test with HCT-116 colon it was 105%. Besides, the values for the growth with HCC-2998 colon and with KM12 colon were 109% and 108%, respectively.

On to `CC(=O)c1ccc(-n2c(-c3cc(-c4ccsc4)n[nH]3)n[nH]c2=S)cc1`, for which the growth in the test on T-47D breast was 103%; in the test with BT-549 breast, 95.3%; in the test with MDA-MB-435 melanoma it was 106%; in the test on SW-620 colon, 94%; with MCF7 breast, 90.4%; in the test on HCT-116 colon it was 98.1%. Also, the growth in the test on HCC-2998 colon is 99%; in the test on KM12 colon, 100%.
